Inconclusive results are not listed. A call without a number means that no potency is given here. Calls of active or inactive are those of the source. Calls come from the whole dose curve; as a rule, active = well fitted inhibition curve with a large enough effect; inconclusive = small, poorly fitted or top-dose-only effect; inactive = no such curve, though single readings can be large or run the other way.
Legend:
[1] = system: Zika virus NS2B-NS3 protease (unlinked complex); assay: Primary screen GU Rhodamine qHTS for Zika virus inhibitors: Unlinked NS2B-NS3 protease assay (AID 1347159); note: nearly all actives have a fitted effect of over 60% in size
Method in brief: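 A qHTS format was used, with compound concentrations ranging up to 114 microM. Each compound was preincubated with 25 nM NS2B-NS3 protease, and the substrate was then added at 1.5 microM. Curves were fitted with a 4-parameter Hill model.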

[2] = system: Zika virus NS2B-NS3 protease (linked construct); assay: Primary screen NINDS Rhodamine qHTS for Zika virus inhibitors (AID 1347160); note: nearly all actives have a fitted effect of over 55% in size
Method in brief: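 Kinetic fluorescence (Ex 480 nm, Em 540 nm) over 15 min with 1.5 microM Rhodamine110 peptide and 25 nM linked protease.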

O=C(c1ccc(F)cc1)N1CCCC(c2nc(-c3ccc(F)cc3)no2)C1 (centres undefined)
Potency [1]: inactive
Potency [2]: inactive

CN(C)[C@@H]1CCc2[nH]c3ccc(NC(=O)c4ccc(F)cc4)cc3c2C1
Potency [1]: inactive
Potency [2]: inactive

Cc1cc(C(=O)Nc2cc(Oc3ccc4nc(NC(=O)C5CC5)cn4n3)ccc2C)n(C)n1
Potency [1]: inactive
Potency [2]: inactive

Oc1ccc(-c2cnc3ccc(NCc4ccco4)nn23)cc1
Potency [1]: inactive
Potency [2]: inactive

CCC(C)CNCC(=O)N1CCc2sccc2C1COc1cccc(C)c1 (centres undefined)
Potency [1]: inactive
Potency [2]: inactive

O=C(NCCN1CCN(c2cccc3c2OCCO3)CC1)c1ccc(F)cc1
Potency [1]: inactive
Potency [2]: inactive

COc1ccc(CCc2nc3cc(-c4c(C)noc4C)ccc3n2CC(C)N2CCOCC2)cc1Cl (centres undefined)
Potency [1]: inactive
Potency [2]: inactive

CCCc1cc2c(N3CCN(C4=NCC(C)(C)S4)CC3)ncnc2s1
Potency [1]: inactive
Potency [2]: inactive

COCC(c1ccc(C(F)(F)F)cc1)N1CCN(C2(C)CCN(C(=O)c3c(C)ncnc3C)CC2)CC1C (centres undefined)
Potency [1]: inactive
Potency [2]: inactive

C=C1C(=O)O[C@@H]2C[C@@]3(C)CCCC(=C)[C@]3(O)C[C@H]12
Potency [1]: inactive
Potency [2]: inactive

CCCCCCCCn1cc(CN(CC)CC)c2cc(-c3cnc(N)nc3)ccc21
Potency [1]: inactive
Potency [2]: inactive

CNc1nc(NCc2ccc(NS(C)(=O)=O)cc2Cl)cc(-c2ccccn2)n1
Potency [1]: inactive
Potency [2]: inactive

CCCNCCc1ccc(NS(=O)(=O)c2ccc(OC(F)(F)F)cc2)cc1
Potency [1]: inactive
Potency [2]: inactive

CC(C)/C=C1\NC(=O)C(C(C)C)n2c1nc1ccccc1c2=O (centres undefined)
Potency [1]: inactive
Potency [2]: inactive

C=C(C)C(=O)OC1CC(CO)CCC/C(CO)=C/C2OC(=O)C(=C)C21 (centres undefined)
Potency [1]: inactive
Potency [2]: inactive

Cc1ccc(-c2cn3c4c(sc3n2)CCCC4)cc1
Potency [1]: inactive
Potency [2]: inactive

CC(C)(N)c1ncc(-c2ccc(OC(F)(F)F)cc2)[nH]1
Potency [1]: inactive
Potency [2]: inactive
